Experimental data: PubChem BioAssay AID1159580 (chemical genetic matrix, 2015)
Several values for one entry are separate records, joined by “and”; a condition that tells them apart may be missing. Identical values can stand only once. In all, about 5,500 compounds went through this assay and about 2,000 (36%) were called active. Roughly 18% stayed inconclusive and do not appear here. Rule as the data show it: active = normalized growth mostly below about 0.91 (no sharp cut-off); inconclusive = no clear call, values can overlap the other calls; inactive = mostly above about 0.92. Some of the results follow.

Assay: chemical genetic growth profiling, strain panel (AID 1159580);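 also: tested at 20 µM; growth read once vehicle control cultures reached saturation at 30 °C; 1 = growth at the plate median or of vehicle wells; lower values mean less growth of the strain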
Conditions: S. cerevisiae deletion strains, growth OD

Measured: normalized growth

O=c1[nH]cnc2c1ncn2C1O[C@H](CO)[C@@H](O)[C@H]1O (stereo partly drawn)
inactive: locus YAL013W, strain DEP1, active compounds read low 1.01 | locus YAL021C, strain ccr4, active compounds read low 0.989 | locus YAL026C, strain drs2, active compounds read low 1 | locus YAL030W, strain snc1, active compounds read low 0.989 | locus YBL061C, strain skt5, active compounds read low 0.995 | locus YBR009C, strain hhf1, active compounds read low 1.02 | locus YBR021W, strain FUR4, active compounds read low 1 | locus YBR023C, strain chs3, active compounds read low 0.998 | locus YBR171W, strain sec66, active compounds read low 0.978 | locus YBR229C, strain ROT2, active compounds read low 1 | locus YBR231C, strain swc5, active compounds read low 0.974 | locus YBR279W, strain paf1, active compounds read low 0.986 | locus YCL011C, strain gbp2, active compounds read low 1 | locus YCL016C, strain dcc1, active compounds read low 1 | locus YCL029C, strain bik1, active compounds read low 1.03 | locus YCL069W, strain vba3, active compounds read low 0.995 | locus YCR088W, strain abp1, active compounds read low 0.981 | locus YDL005C, strain med2, active compounds read low 0.987 | locus YDL035C, strain GPR1, active compounds read low 1.01 | locus YDL040C, strain nat1, active compounds read low 0.986 | locus YDL074C, strain BRE1, active compounds read low 1.01 | locus YDL101C, strain DUN1, active compounds read low 1.01 | locus YDL134C, strain PPH21, active compounds read low 1 | locus YDL185W, strain tfp1, active compounds read low 1.04 | locus YDL192W, strain arf1, active compounds read low 1.05 | locus YDR001C, strain nth1, active compounds read low 0.986 | locus YDR069C, strain doa4, active compounds read low 0.975 | locus YDR101C, strain arx1, active compounds read low 1.05 | locus YDR137W, strain rgp1, active compounds read low 1.01 | locus YDR159W, strain sac3, active compounds read low 0.968 | locus YDR162C, strain NBP2, active compounds read low 1.01 | locus YDR195W, strain ref2 0.958 | locus YDR297W, strain sur2, active compounds read low 0.993 | locus YDR318W, strain mcm21, active compounds read low 1.01 | locus YDR334W, strain swr1, active compounds read low 0.974 | locus YDR335W, strain msn5, active compounds read low 0.997 | locus YDR388W, active compounds read low 1.03 | locus YDR392W, strain spt3, active compounds read low 0.907 | locus YDR502C, strain sam2, active compounds read low 1.02 | locus YEL003W, strain gim4, active compounds read low 0.991 | locus YEL037C, strain rad23, active compounds read low 0.987 | locus YEL061C, strain CIN8 (second series), active compounds read low 0.989 | locus YEL061C, strain CIN8, active compounds read low 1 | locus YER015W, strain faa2, active compounds read low 0.982 | locus YER016W, strain bim1, active compounds read low 0.989 | locus YER110C, active compounds read low 1.03 | locus YER111C, strain swi4, active compounds read low 0.996 | locus YER155C, strain BEM2 (second series), active compounds read low 0.939 | locus YER155C, strain BEM2, active compounds read low 1.01 | locus YER167W, strain BCK2, active compounds read low 1 | locus YFR010W, strain ubp6, active compounds read low 0.983 | locus YGL078C, strain dbp3, active compounds read low 1.02 | locus YGL086W, strain mad1, active compounds read low 1.01 | locus YGL167C, strain pmr1, active compounds read low 0.978 | locus YGL173C, strain kem1, active compounds read low 0.988 | locus YGL227W, strain vid30, active compounds read low 0.98 | locus YGL240W, strain doc1, active compounds read low 1 | locus YGL248W, strain PDE1, active compounds read low 1.01 | locus YGL253W, strain hxk2, active compounds read low 0.988 | locus YGR135W, strain pre9, active compounds read low 0.998 | locus YGR252W, strain gcn5, active compounds read low 0.981 | locus YHR013C, strain ard1, active compounds read low 0.969 | locus YHR027C, strain rpn1, active compounds read low 0.997 | locus YHR030C, strain SLT2, active compounds read low 1 and 0.966 | locus YHR079C, strain IRE1 (second series), active compounds read low 1.03 | locus YHR079C, strain IRE1, active compounds read low 0.978 | locus YHR094C, strain hxt1, active compounds read low 1.02 | locus YHR129C, strain ARP1, active compounds read low 1 | locus YHR142W, strain chs7, active compounds read low 1.02 | locus YHR200W, strain rpn10, active compounds read low 1.03 | locus YIL066C, strain RNR3, active compounds read low 1.01 | locus YIL073C, strain SPO22, active compounds read low 1.12 | locus YIL125W, strain kgd1, active compounds read low 1.02 | locus YIR030C, strain dcg1, active compounds read low 1.04 | locus YJL092W, strain hpr5, active compounds read low 0.998 | locus YJL095W, strain BCK1 (second series), active compounds read low 0.987 | locus YJL095W, strain BCK1, active compounds read low 1.02 and 0.981 | locus YJL115W, strain asf1, active compounds read low 0.987 | locus YJL129C, strain trk1, active compounds read low 0.994 | locus YJL134W, strain LCB3, active compounds read low 1 | locus YJL154C, strain vps35, active compounds read low 0.982 | locus YJL164C, strain tpk1, active compounds read low 1.02 | locus YJL166W, strain qcr8, active compounds read low 1.01 | locus YJL168C, strain set2, active compounds read low 1.01 | locus YJL187C, strain SWE1 (second series), active compounds read low 1 | locus YJL187C, strain SWE1, active compounds read low 0.991 | locus YJR043C, strain POL32, active compounds read low 1.01 | locus YJR066W, strain TOR1, active compounds read low 0.925
